This passage reports activation results from PubChem BioAssay AID504692 (The Scripps Research Institute Molecular Screening Center, 2011).

Molecules are shown by their SMILES. Screen size: about 340,000 compounds; about 2,000 (0.59%) were called active. This excerpt belongs to a sample that is enriched for actives. Values without a mark were called inactive. Cut-off read from the data, not from the text of the source: active = activation mostly above about 9.5% (no sharp cut-off); inactive = mostly below about 7.6%.

For the assay, the target named is 5-hydroxytryptamine receptor 5A (Homo sapiens) (UniProt P47898). Put plainly: activation of human 5-HT5A receptor – cell-based, luminescence, full-deck HTS, counter-screen for OPRM1-OPRD1 heterodimer agonist project, primary screen (AID 504692).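 Note: 0% = cells with vehicle only and 100% = reference agonist.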 The conditions noted are these: HTR5A agonist assay, at 9.3 µM, active compounds read high.
5-hydroxytryptamine receptor 5A (Homo sapiens), sequence (P47898 whole entry, looked up): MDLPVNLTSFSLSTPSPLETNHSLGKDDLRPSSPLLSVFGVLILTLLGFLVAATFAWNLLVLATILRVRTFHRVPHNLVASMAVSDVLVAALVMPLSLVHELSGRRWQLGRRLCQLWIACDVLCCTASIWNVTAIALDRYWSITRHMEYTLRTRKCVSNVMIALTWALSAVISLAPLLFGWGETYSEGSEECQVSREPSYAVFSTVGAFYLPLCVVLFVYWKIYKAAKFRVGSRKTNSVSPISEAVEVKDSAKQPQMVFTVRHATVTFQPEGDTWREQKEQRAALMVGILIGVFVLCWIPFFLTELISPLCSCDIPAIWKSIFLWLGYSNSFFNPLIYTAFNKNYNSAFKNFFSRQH
Take `O=C(c1cnc(Cl)c(Cl)c1)N1CCN(S(=O)(=O)c2ccc(F)cc2)CC1`: the activation is -1.02%. For the compound `COC(=O)CSc1nnc(-c2cccnc2)o1`, the activation was 0.3%. As for `C=CCSc1nnc2c(n1)-c1cccc3cccc-2c13`, the figure is -0.69%; as for `O=C(NCc1ccco1)/C(=C\c1cccc([N+](=O)[O-])c1)NC(=O)c1ccco1`, 0.85%; as for `NC(N)=NCCCc1cn(CC(=O)N2CCNCC2)nn1`, 12.4% (active). With `CCOC(=O)CNC(=O)CSc1nnc(-c2cccc(OC)c2)n1CC` the figure was 1.82%; with `CC1CC(C)CN(CC(=O)N2c3ccccc3CCc3ccccc32)C1` (stereo unspecified), -4.89%; with `Cc1ccc2nc(-c3ccncc3)cc(C(=O)Nc3ccc(OC(F)F)cc3)c2c1`, 1.14%.

`CCc1ccccc1N1C(=O)C2C3CC(=O)C(c4ccccc43)C2C1=O` (stereo unspecified): the activation was 10.2% (active).

As for `CCCCCCCCn1c2c(c(=N)c3c1CCC3)CCCC2`, the activation was 12.5% (active). Take `COc1ccc(S(=O)(=O)NCc2ccc(C(=O)N(C)Cc3ccco3)cc2)cc1`: the activation was 6.7%.

Consider `O=C(Cc1ncc(C(F)(F)F)cc1Cl)Nc1cccc(Br)c1`, for which the activation was -3.41%. With `CCOC(=O)CSc1nc2ccc(C)cc2n2cnnc12` the figure was -0.67%; with `CCOc1ncccc1C(=O)Nc1ccc2c(c1)OCCO2`, 0.83%; with `Cc1c(C(=O)OCC(=O)N2CCCC2=O)oc2ccccc12`, 17.4% (active). As for `COC(=O)c1ccc(NCc2cc(O)ccc2O)cc1`, the figure is 6.1%. As for `Cc1ccc(/C=N/NC(=O)C(NC(=O)c2ccccc2)c2n[nH]c(=O)c3ccccc23)cc1` (stereo unspecified), the figure is 3%.

As for `Cc1ccc(C(=O)N2CC(=O)Nc3ccccc32)o1`, the activation is -6.07%.

Consider `COc1c(O)cc2oc(-c3ccc(O)c(O)c3)cc(=O)c2c1O`, for which the activation is -1.01%. For the compound `CCCCCCCCCCOC(=O)Cn1c(COc2cccc(OC)c2)[n+](C)c2ccccc21`, the activation is 13.7% (active). For `O=C(CC(O)(C(F)(F)F)C(F)(F)F)Nc1ccc(Cl)c(Cl)c1`, the activation is 20.1% (active). With `Cc1cc(-c2ccc(C)c(S(=O)(=O)NCCCN(Cc3ccccc3)C(C)C)c2)on1` the figure was -3.67%. As for `Cn1c(CCC(=O)Nc2ccccc2F)nnc1SCC(=O)Nc1ccccc1Cl`, the figure is -0.17%; as for `O=C(COC(=O)CCCNC(=O)c1ccc(Cl)cc1)Nc1cc(Cl)ccc1Cl`, 7.08%; as for `CCOC(=O)c1c(C)[nH]c(C(=O)OCC(=O)N2CCCC2=O)c1C`, -3.02%. As for `CC(C)CCN1CCN(Cc2ccc(C(F)(F)F)cc2)CC1CCO` (stereo unspecified), the figure is -0.94%; as for `CCOc1ccc(CCNC(=O)CCc2nnc3ccc(N4CCCC4)nn23)cc1OCC`, -0.94%; as for `CCOC(=O)C1CCCN(S(=O)(=O)c2ccc(-n3cnnn3)c(C)c2)C1` (stereo unspecified), 1.69%. With `CC(C)CC(=O)NC(=S)NCc1ccccc1`, the activation was -0.72%. Take `O=C(Nc1cccc(F)c1)[C@@H]1CCCN1`: the activation is 0.12%.

For the compound `Cc1nc2ccccc2c(C(=O)O)c1-c1ccccn1`, the activation is -0.26%. As for `COc1ccc(/C=N/NC(=O)c2ccncc2)cc1CN1CCCc2ccccc21`, the figure is 1.74%.

Take `CCc1c(Nc2ccccc2Cl)nc(N)[nH]c1=O`: the activation is -3.6%.

As for `C/C=C/C(=O)OCC(=O)Nc1ccc(F)cc1Cl`, the activation is 6.73%.

Regarding `CC(NC(=S)NNS(=O)(=O)c1ccc(C(C)(C)C)cc1)c1ccccc1` (stereo unspecified), the activation is -3.78%.

As for `CC1(C)C2CCC1(CS(=O)(=O)NCCc1c[nH]c3ccccc13)C(=O)C2` (stereo unspecified), the activation was 41.5% (active). With `Cc1cc(S(=O)(=O)NC2CCCCC2)ccc1OCC(=O)NCc1cccnc1` the figure was 7.03%. Turning to `Cc1ccc2c(C)c(C(=O)N3CCC(N4CCC(C(=O)NC5CC5)CC4)CC3)oc2c1`, the activation is -4.49%. As for `CC(CCn1cccn1)NC(=O)CCc1nnc(CCc2ccccc2)o1` (stereo unspecified), the figure is 4.98%.

With `COc1ccc2c(c1)C(=O)CC(c1ccccc1)O2` (stereo unspecified), the activation was -1.73%.

Turning to `CC(C)(C)C(=O)NC(NC(=S)Nc1ccc(S(N)(=O)=O)cc1)C(Cl)(Cl)Cl` (stereo unspecified), the activation was 3.71%. With `O=C(c1ccc(Oc2ccc(Cl)cc2)c([N+](=O)[O-])c1)N1CCCC1` the figure was 11% (active); with `O=c1cc(CO)oc(C(Nc2cccc([N+](=O)[O-])c2)c2ccccn2)c1O` (stereo unspecified), 0.87%. Regarding `Cc1ccc2nc(-c3ccc(SCC(=O)Nc4cc(C)on4)nc3)[nH]c2c1`, the activation is -0.96%. With `Oc1[nH]c2ccccc2c1N=Nc1c(F)c(F)c(F)c(F)c1F` the figure was 4.3%; with `O=C1CCCc2nn(-c3ccccc3)nc21`, -0.59%. With `CCOc1ccc(CN(Cc2ccco2)C(c2cccs2)c2nnnn2C(C)(C)C)cc1` (stereo unspecified) the figure was -2.19%; with `COc1ccc(C(=O)Nc2cccc(NC(=O)c3ccc(OC)cc3OC)n2)c(OC)c1`, 13.4% (active); with `CCn1c(SCC(=O)N/N=C/c2ccccc2OCC(=O)O)nnc1-c1ccc(C(C)(C)C)cc1`, -0.31%. As to `CCOc1cc2c(Cl)ncnc2c(OCC)c1OCC`, the activation is 2%. Consider `COc1ccc(Cl)cc1NC(=O)C(C)N1CCc2ccccc21` (stereo unspecified), for which the activation is 1.38%. Take `OC(CN=c1sc2ccccc2n1CC(O)COc1ccccc1)COc1ccccc1` (stereo unspecified): the activation is 7.91%.

`CC(=O)N1CCN(S(=O)(=O)c2c(F)cc(F)c(Cl)c2F)CC1`: the activation was 11.6% (active). With `CCSc1nnc(-c2cc3c(s2)-c2ccccc2CC3)o1` the figure was -1.94%.

On to `COc1ccccc1CNC(=O)C1CCCN(S(=O)(=O)c2cccc3cccnc23)C1` (stereo unspecified), for which the activation was -3.07%. For the compound `O=C(Cc1ccc(Br)cc1)N1CCN(c2ccccn2)CC1`, the activation was 0.82%. As for `Cc1c(OC(C)C(=O)NCC2CCC(C(=O)O)CC2)ccc2c1oc(=O)c1ccccc12` (stereo unspecified), the figure is 1%; as for `CCOC(=O)c1c(-c2cccc(C)c2)csc1NC(=O)c1c(-c2ccccc2)noc1C`, -1.55%. With `NC(=O)N1CCCC1C(=O)Nc1ccc(Cl)c(Cl)c1` (stereo unspecified), the activation was 1.66%. With `O=C(CNCc1ccco1)Nc1cc(S(=O)(=O)N2CCOCC2)ccc1N1CCCC1` the figure was 16.7% (active); with `Nc1ccc2nn(-c3ccc(Cl)cc3)nc2c1`, 3.34%.

Consider `COC(=O)c1cc(S(=O)(=O)N2CCN(c3cc(C)ccc3C)CC2)c[nH]1`, for which the activation is 14.8% (active).

`CCCNC(=S)N1CCCC(c2nc3ccccc3[nH]2)C1` (stereo unspecified): the activation is 2.29%. Take `Cc1ccc(C2=N/C(=C\c3ccc(OS(=O)(=O)c4ccc(C)cc4)cc3)C(=O)O2)cc1`: the activation was 0.86%.

For the compound `CCOC(=O)c1c(NC(=O)Cn2nc(C(F)(F)F)cc2C)sc2c1CCC2`, the activation was 12.1% (active).

For the compound `CCCN(CCc1ccccc1)C1CCc2c(O)cccc2C1` (stereo unspecified), the activation is 24.5% (active).

Turning to `COc1ccc(C/C(N)=N/OC(=O)c2ccco2)cc1OC`, the activation was 1.65%. Regarding `CC1(C)C(C=C(Cl)Cl)C1C(=O)N(Cc1ccc(Cl)cc1)C1CCS(=O)(=O)C1` (stereo unspecified), the activation is 0.53%. With `COc1ccccc1C(=O)COC(=O)COc1ccc(C#N)cc1`, the activation is -2.03%. `Cc1c(C2=CCN(S(=O)(=O)c3ccc(Cl)cc3)CC2)c2ccccc2n1C`: the activation is 1.24%. As for `COc1ccccc1CNC(=O)C1CCN(S(=O)(=O)c2ccc3c(c2)CC(C)N3C(=O)C2CC2)CC1` (stereo unspecified), the figure is -0.1%. Consider `COc1ccc(N2CCN(C(=O)Cn3cnc4sc(C)c(S(=O)(=O)N5CCOCC5)c4c3=O)CC2)cc1`, for which the activation is -1.42%. For the compound `O=C(CNS(=O)(=O)c1cccc(C(F)(F)F)c1)Nc1ccccc1F`, the activation was -1.06%. As for `CC(Cc1ccccc1)C(=O)N(C)Cc1ccccc1` (stereo unspecified), the figure is 12.5% (active). As for `CCn1c(C(C)C)n[nH]c1=S`, the figure is 1.98%; as for `CCC(=O)Nc1ccc(C(=O)Nc2cc(C)on2)cc1`, 6.16%. With `Cc1cccc(/C=N/NC(=O)CNc2cccc3ccccc23)n1` the figure was 2.33%; with `O=C(NCc1ccccc1)c1ccc(S(=O)(=O)Nc2cccc(C(F)(F)F)c2)cc1`, 2.56%.

Consider `Cc1cccc(CCNS(=O)(=O)c2ccc3c(c2)NC(=O)CO3)c1`, for which the activation is -0.45%.

On to `CCOC(=O)c1c(NC(=O)CSc2cn(CC)c3ccccc23)sc2c1CCC2`, for which the activation was -4.94%.

`CC(=O)c1cccc(NC(=O)C2CCN(C(=O)c3ccccc3Cl)CC2)c1`: the activation is 1.54%. For the compound `CN(C)CCCNC(=S)N1CCC(c2nc3ccccc3[nH]2)CC1`, the activation was 11.5% (active). As for `CCc1ccc(C2N3CC4([N+](=O)[O-])CN2CC([N+](=O)[O-])(C3)C4(C)C)cc1` (stereo unspecified), the figure is 2.6%; as for `COc1ccc(CCn2ccc(O)c(Cc3ccc(Cl)cc3Cl)c2=O)cc1OC`, -0.18%.

As to `CCOc1ccc(CCNC(=O)C(CC)n2nc(C)n3c(cc4sccc43)c2=O)cc1OCC` (stereo unspecified), the activation is 8.13%.

Take `Cc1ccc2nc(-c3ccc(NC(=O)c4cccnc4)cc3)oc2c1`: the activation was 1.12%.

As to `COc1ccc(-c2ccc3c(c2)[C@@H]2C[C@H](N(C)S(=O)(=O)c4ccccc4)[C@H]([C@H](C)O)C(=O)N2CC3)cc1`, the activation is 2.65%. As for `CCOC(=O)CC(=O)CSc1nc(-c2ccccc2)cc(-c2ccc(Cl)cc2)c1C#N`, the figure is 10.7% (active). With `O=C(NCCS(=O)(=O)c1ccc(Br)cc1)c1ccccc1Cl` the figure was 0.17%.

Consider `O=C(Nc1ccccc1Cc1ccccc1)c1ccc2c(c1)SC1=NS(=O)(=O)CCN12`, for which the activation was 6.02%.

Regarding `O=C(NCCS(=O)(=O)NCc1ccc(F)cc1)c1ccccc1`, the activation is -3.96%.
